GDH-TPI counter-1 – GDH-TPI coupled enzyme inhibition counter-screen; inhibition, % at 4.8 µM; GDH-TPI coupled enzyme counterscreen, NADH absorbance; AID 588335; 1.2% of 360,000 active; in the data active means inhibition above about 30%;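 further: 0% = DMSO wells and 100% = wells lacking the enzyme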
Mtb hypoxia rep – inhibitors of hypoxia-regulated fluorescent reporter in Mycobacterium tuberculosis. AID 1159583. M. tuberculosis hypoxia-regulated fluorescent reporter, fluorescence. 0.1% of 300,000 active. fluorescence inhibition, % (no concentration beside the values); in the data active means fluorescence inhibition mostly above about 23%, no sharp cut-off; inactive means mostly below about 17%
Mtb FBA inh – Mtb fructose-bisphosphate aldolase inhibition | P9WQA3 | purified M. tuberculosis FBA, fluorescence read-out | inhibition, % at 1 µM | 2.3% of 360,000 active | AID 588726;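 further: 0% = vehicle and 100% = reference inhibitor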
Target sequence (P9WQA3 whole entry, looked up): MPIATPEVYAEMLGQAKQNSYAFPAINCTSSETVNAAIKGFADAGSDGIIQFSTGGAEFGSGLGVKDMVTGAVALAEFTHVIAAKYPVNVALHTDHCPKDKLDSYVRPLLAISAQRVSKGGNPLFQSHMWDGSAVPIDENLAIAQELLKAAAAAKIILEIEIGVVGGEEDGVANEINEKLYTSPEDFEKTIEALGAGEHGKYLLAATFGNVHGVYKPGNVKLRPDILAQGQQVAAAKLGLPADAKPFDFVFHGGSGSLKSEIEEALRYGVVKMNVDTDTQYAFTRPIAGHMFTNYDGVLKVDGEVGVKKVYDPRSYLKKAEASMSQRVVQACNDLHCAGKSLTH
Mtb BioA inh – BioA (M. tuberculosis) enzyme inhibition; purified M. tuberculosis BioA enzyme, plate reader; inhibition, % at 9.99 µM; 0.096% of 360,000 active; AID 602481; in the data active means inhibition above about 40%
FadD28 FP inh – inhibitors of Mycobacterium tuberculosis FadD28 bisubstrate binding; FadD28 bisubstrate probe binding, fluorescence polarization; inhibition, % at 12.5 µM; 0.22% of 360,000 active; AID 588549; in the data active means inhibition above about 8.5%, passing the limit was not always enough
Mtb FBA inh conf – Mtb FBA inhibition, confirmed; shares compounds with Mtb FBA inh; purified M. tuberculosis FBA, fluorescence read-out; inhibition, % at 1 µM; 78% of 5,600 active; AID 651616;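 further: 0% = vehicle wells and 100% = reference inhibitor wells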
GDH-TPI counter-2 – inhibits GDH-TPI coupling enzymes, flagging Mtb FBA hits | shares compounds with Mtb FBA inh | GDH-TPI coupled enzyme counterscreen, fluorescence | inhibition, % at 1 µM | 81% of 5,600 active | AID 652141; in the data active means inhibition above about 10%
The depositor's hits bear a star. Most compounds without a hit are left out; they make up all but 2.9% or so of the library. Unless noted, no stated cut-off is given here; in the data, active means inhibition above about 27%; inactive means the rest.

O=C1OCCN1C(=O)[C@H]1[C@H](c2ccc(F)cc2)C(c2ccccc2)=NN1c1ccccc1 was read as GDH-TPI counter-1 10, Mtb hypoxia rep 1, Mtb FBA inh 13, Mtb BioA inh -2 and FadD28 FP inh -1.
Screening FC(F)(F)c1cc(-c2ccccc2)nc2ncnn12 returned GDH-TPI counter-1 1, Mtb hypoxia rep 1, Mtb FBA inh 34*, Mtb BioA inh -1, FadD28 FP inh 1, Mtb FBA inh conf 0 and GDH-TPI counter-2 -3.
COc1ccc(-c2sc3cc4c(cc3c2C#Cc2ccc(N)cc2)OCO4)cc1 was read as GDH-TPI counter-1 26, Mtb hypoxia rep 6, Mtb FBA inh 66*, Mtb BioA inh 0, FadD28 FP inh -3, Mtb FBA inh conf 70* and GDH-TPI counter-2 66*.
`O=C(C=Cc1cccs1)NCc1cccnc1` gave Mtb hypoxia rep 10.
For Cc1cccc2cc(C#N)c(NCCNC(=O)c3ccccc3)nc12 the results were GDH-TPI counter-1 13, Mtb FBA inh 40*, Mtb BioA inh 1, FadD28 FP inh -4, Mtb FBA inh conf active and GDH-TPI counter-2 active.
Screening Cc1nn(CC(=O)Nc2ccc3c(c2)nc2n3CCN(C3CCCCC3)C2)c(=O)c2ccccc12 returned GDH-TPI counter-1 -1, Mtb hypoxia rep -5, Mtb FBA inh 51*, Mtb BioA inh -1, FadD28 FP inh -8, Mtb FBA inh conf 130* and GDH-TPI counter-2 101*.
Screening N#Cc1c(-c2ccccc2)cc(-c2ccc(O)cc2)nc1N returned GDH-TPI counter-1 23, Mtb hypoxia rep 25, Mtb FBA inh 17, Mtb BioA inh 1 and FadD28 FP inh -4.
`CCCc1cc(=O)oc2cc(C)cc(OCC(=O)N3CCC(C(=O)O)CC3)c12` gave GDH-TPI counter-1 10, Mtb FBA inh 97*, Mtb BioA inh 0, FadD28 FP inh -1, Mtb FBA inh conf 73* and GDH-TPI counter-2 65*.
`C[C@H](CO)N1C[C@H](C)[C@@H](CN(C)CC2CCCC2)Oc2ncc(-c3ccc(C#N)cc3)cc2C1=O` gave Mtb BioA inh -4.
COc1ccccc1S(=O)(=O)N[C@@H]1CC[C@@H](CC(=O)N2CCOCC2)O[C@@H]1CO was read as Mtb BioA inh 2.
Screening CC(=O)Nc1ccc(S(=O)(=O)Nc2nc3ccccc3nc2Nc2ccccc2)cc1 returned GDH-TPI counter-1 7, Mtb hypoxia rep 2, Mtb FBA inh 82*, FadD28 FP inh 2, Mtb FBA inh conf active and GDH-TPI counter-2 active.
For COc1cccc(OC)c1C(=O)NC(=S)Nc1ccc2oc(=O)ccc2c1 the results were GDH-TPI counter-1 1, Mtb hypoxia rep -4, Mtb FBA inh -4, Mtb BioA inh -1 and FadD28 FP inh -2.
For CCN(CC(=O)NCc1ccc(F)cc1)C(=O)/C=C/c1cc(OC)ccc1OC the results were GDH-TPI counter-1 16, Mtb hypoxia rep 6, Mtb FBA inh 45*, FadD28 FP inh -2, Mtb FBA inh conf active and GDH-TPI counter-2 194*.
Screening C=CCc1cccc(C=NNC(=O)COc2ccc(-n3cnnn3)cc2)c1O returned Mtb hypoxia rep 8.
CCCn1c(=O)c2c(C(=O)OCC)cc(-c3ccco3)nc2n(CCC)c1=O was read as GDH-TPI counter-1 6, Mtb hypoxia rep -2, Mtb FBA inh 41*, Mtb BioA inh 0, FadD28 FP inh 1, Mtb FBA inh conf 166* and GDH-TPI counter-2 124*.
`N#C/C(=C/c1ccc(CNC(=O)C(=O)Nc2cc(Cl)cc(Cl)c2)o1)C(=O)NCc1cccnc1` gave GDH-TPI counter-1 -4, Mtb hypoxia rep 5, Mtb FBA inh 0 and FadD28 FP inh -1.
For CCOc1cc(C(=O)NN=Cc2ccoc2)cc(OCC)c1OCC the results were Mtb hypoxia rep 0.
CCOC(=O)N(NC(=O)C(O)(C(C)C)C(C)C)c1ccccc1 was read as GDH-TPI counter-1 7, Mtb hypoxia rep 16, Mtb FBA inh 101*, FadD28 FP inh 1, Mtb FBA inh conf 47* and GDH-TPI counter-2 55*.
Cc1ccc(S(=O)(=O)Nc2cccc(C(=O)NCc3ccc(S(N)(=O)=O)cc3)c2)cc1 was read as GDH-TPI counter-1 5, Mtb hypoxia rep 5, Mtb FBA inh 27*, Mtb BioA inh 3, FadD28 FP inh -4, Mtb FBA inh conf 156* and GDH-TPI counter-2 128*.
For Cc1[nH]n(-c2ccccc2)c(=O)c1C=Nc1cnc2ccccc2c1 the results were GDH-TPI counter-1 20, Mtb hypoxia rep 6, Mtb FBA inh 34*, Mtb BioA inh 1, FadD28 FP inh -2, Mtb FBA inh conf 13 and GDH-TPI counter-2 0.
CN1C(=O)c2ccccc2N(C)C1c1cccc(O)c1 (stereo not given) was read as GDH-TPI counter-1 -2, Mtb FBA inh 59*, Mtb BioA inh 1, FadD28 FP inh -4, Mtb FBA inh conf 0 and GDH-TPI counter-2 -4.
For COCCN(C(=O)COC(=O)c1ccccc1Cc1ccccc1)c1c(N)n(Cc2ccccc2)c(=O)[nH]c1=O the results were GDH-TPI counter-1 2, Mtb hypoxia rep -3, Mtb FBA inh -2, Mtb BioA inh 1 and FadD28 FP inh -5.
COc1ccc(C2=NN(C(=O)CCC(=O)O)C(c3cccs3)C2)cc1 (stereo not given) was read as GDH-TPI counter-1 5, Mtb FBA inh 7 and FadD28 FP inh -3.
For CCOC(=O)CSC1=Nc2ccccc2C2=NC(CC(=O)NCc3ccccc3)C(=O)N12 (stereo not given) the results were GDH-TPI counter-1 8, Mtb hypoxia rep 3, Mtb FBA inh 29*, Mtb BioA inh 2, FadD28 FP inh -3, Mtb FBA inh conf 103* and GDH-TPI counter-2 102*.
`Cc1cccc(C)c1OCC(O)CN(Cc1ccccc1O)C1CCCCC1` (stereo not given) gave GDH-TPI counter-1 -1, Mtb hypoxia rep 10, Mtb FBA inh 32*, Mtb BioA inh -1, FadD28 FP inh -5, Mtb FBA inh conf 44* and GDH-TPI counter-2 31*.
`Cc1ccc(-c2ccc(CO)o2)cc1N` gave GDH-TPI counter-1 6, Mtb hypoxia rep -4, Mtb FBA inh 30*, FadD28 FP inh -1, Mtb FBA inh conf 187* and GDH-TPI counter-2 121*.
For Cc1cc(OCC(=O)NCC2CCC(C(=O)O)CC2)c2c3c(c(=O)oc2c1)CCC3 (stereo not given) the results were GDH-TPI counter-1 15, Mtb FBA inh 20, Mtb BioA inh -1 and FadD28 FP inh -2.
`O=C(Nc1ccccc1F)N[C@@H]1CC[C@@H](CCNS(=O)(=O)c2ccc(F)cc2)O[C@H]1CO` gave Mtb BioA inh -1.
`CCC(CC)C(=O)Nc1nnc(-c2cccs2)s1` gave GDH-TPI counter-1 12, Mtb FBA inh 36*, Mtb BioA inh 0, FadD28 FP inh -4, Mtb FBA inh conf 88* and GDH-TPI counter-2 75*.
Screening CCOc1ccc2c3c(c(=O)oc2c1OCC)CCCC3 returned GDH-TPI counter-1 4, Mtb FBA inh 12 and FadD28 FP inh -7.
Screening O=C(O)c1ccccc1C(=O)NCc1ccc(F)cc1 returned GDH-TPI counter-1 4, Mtb hypoxia rep 15, Mtb FBA inh 1, Mtb BioA inh 1 and FadD28 FP inh 0.
